Compounds without any hit were thinned out: in the full panel of roughly 83,000, 20% have a hit.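 Treatment: one concentration, 48 hours, 96-well format. Scoring: percent growth, with anything below 10 considered active.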 A number with no mark means an inactive call. The source made the active and inactive calls.

For the first experiment, the system named is UACC-62 melanoma. Nature of the experiment: NCI-60 one-dose screen, 48 h (100 = growth as untreated, 0 = no growth, -100 = all killed). The following applies: 10 µM unless noted.
Take `CCN(CC)CCCCCCNc1cc(OC)cc2cccnc12`: the growth was 102%.
Take `COc1ccccc1Nc1cc(O)c2c(=O)cc(-c3ccccc3)oc2c1`: the growth was 35.8%.
Same read-out and setting: as for `COc1ccc(C(O)c2cc3c(N)c(C(=O)Nc4ccc(Cl)cc4)sc3nc2C)cc1` (stereo unspecified), the figure is 17.3%; as for `COc1cc(NCC(O)CN(CC(C)C)CC(C)C)c2nc(C)ccc2c1` (stereo unspecified), 88.9%.
Still for that read-out and setting: as for `CCCCCCCCCCN=C(N)N=C(N)N`, the figure is 37.2%.
The same measure, in the same setting: as for `COc1ccc(C(O)c2cc3c(N)c(C(=O)Nc4cccc(Br)c4C)sc3nc2C)cc1` (stereo unspecified), the figure is 27.2%; as for `CCCCCCCCCCCCCCCCCCOc1ccccc1N`, 88.5%.
As to `CC(=O)O[C@H]1CC[C@@]2(C)[C@@H](CC[C@@H]3[C@@H]2CC[C@@]2(C)[C@H]3CC[C@]2(O)C(C)=O)C1`, the growth was 91%.
Consider `CCC1(CC)NC(=O)c2c(c3ccc(Cl)c(Cl)c3n2C)C1C#N` (stereo unspecified), for which the growth was 76.1%.
The same measure, in the same setting: with `COc1ccc(C2CC(c3cccc(Nc4ccncc4)c3)=NN2c2cc(Cl)cc(Cl)c2)cc1` (stereo unspecified) the figure was 99.6%; with `CC(=O)Nc1ccc(S(=O)(=O)NC2CCCCC2)cc1`, 91.4%; with `Clc1ccc(N2N=C(c3cccc(Nc4ccncc4)c3)CC2c2ccccc2)cc1` (stereo unspecified), 96.9%.
Consider `CN1C2CCC1CN(c1cnc(C(=O)Nc3cc(F)cc4cccnc34)cn1)C2`, for which the growth is 94.9%.
For the molecule `C=Cc1cc[n+](CCCCCCCCCCCC)cc1`, the growth is 105%.
On the same count and under the same terms, as for `CCCCCCCCCCCCCCCC(=O)OC[C@@]1(O)C[C@@]23CC[C@@H]4C(C)(C)[C@H](O)CC[C@@]4(C)[C@@H]2CC[C@H]1C3`, the figure is 100%.
On to `O=C(CN1CCOCC1)Nc1ccc2ncnc(Nc3ccc(OCc4cccc(F)c4)c(Cl)c3)c2c1`, for which the growth is 84.8%.
As to `Clc1cc(Cl)cc(N2N=C(c3cccc(Nc4ccncc4)c3)CC2c2ccccc2)c1` (stereo unspecified), the growth was 99%.
As to `C[C@]12CCc3nc(Nc4cccc(O)c4)sc3C1=CC[C@@H]1[C@@H]2CC[C@]2(C)/C(=N\NC(N)=S)CC[C@@H]12`, the growth is 73.1%.
Same read-out and setting: as for `Cc1c2c(cc[n+]1Cc1ccccc1)c1ccc(OCc3ccccc3)cc1n2Cc1ccccc1`, the figure is -87.1% (active); as for `O=C(O)CNC(=O)CN1C(=O)c2ccccc2C1=O`, 108%; as for `O=C(Nc1nc2ccc(C(=O)N3CCN(c4ccc(Cl)c(Cl)c4)CC3)cc2s1)c1ccc(NCCc2ccccc2)c([N+](=O)[O-])c1`, 78.1%.
In the case of `COc1ccccc1-c1c(-c2ccc(Cl)cc2)c2cc3c(cc2[nH]c1=O)OCCO3`, the growth is 71%.
On the same count and under the same terms, with `O=S(=O)(NCCNc1nccc(-c2c(-c3ccc(F)c(O)c3)nc3occn23)n1)c1ccccc1` the figure was 6.23% (active).
Same read-out and setting: as for `Clc1cc(Cl)cc(N2N=C(c3cccc(Nc4ccncc4)c3)CC2c2ccc(Br)cc2)c1` (stereo unspecified), the figure is 102%; as for `Cn1c(COC(=O)NCCn2ccnc2)nc2c(N3CCOCC3)nc(-c3ccccc3)nc21`, -93.9% (active); as for `Cc1c2c(cc[n+]1Cc1ccc(F)cc1)c1ccc(OCc3cccc(F)c3)cc1n2Cc1cccc(F)c1`, -98% (active).
Consider `CCCOc1nc(SCCC)nc2c1cnn2-c1ccccc1`, for which the growth is 86.8%.
`Cc1ccc(/C=C/C(=O)c2ccc(N)cc2)c(C)c1`: the growth was 86.8%.
On to `Cc1cc(C)c(C=O)c(C)c1`, for which the growth is 108%.
With `COc1ccc(-c2c(-c3ccccc3)noc2N)cc1OC`, the growth was 95%.
Same read-out and setting: with `O=C1c2cccnc2C(=O)c2nc3cc(N4CCN(C5CC5)CC4)ccc3nc21` the figure was -98.5% (active).
For `c1ccc(N2N=C(c3cccc(Nc4ccncc4)c3)CC2c2ccc3c(c2)OCO3)cc1` (stereo unspecified), the growth was 62.1%.
On to `COc1cc(NCC(C)(O)CN(CC(C)C)CC(C)C)c2nc(C)ccc2c1` (stereo unspecified), for which the growth was 68.3%.
As for `C[C@@H]1CN(Cc2ccc(/C=C/c3n[nH]c4ccc5nc(-c6cn[nH]c6C(F)(F)F)c6c(c5c34)CCCC6)cc2)C[C@H](C)O1`, the growth is 44.3%.
Regarding `CC1(C)CCCN1CCCN1c2ccccc2Sc2ccc(Cl)cc21`, the growth is 75.6%.
On the same count and under the same terms, with `CC1CCN(C(=O)OCc2nc3nc(Cl)nc(N4CCOCC4)c3[nH]2)CC1` the figure was -94.1% (active); with `CC1(C)CN(c2cnc(C(=O)Nc3cc(F)cc4cccnc34)cn2)CCN1`, 106%.
Same read-out and setting: with `Cn1c(COC(=O)NCCN2CCOCC2)nc2c(N3CCOCC3)nc(-c3ccccc3)nc21` the figure was -93.6% (active).

A further experiment relates to LOX IMVI melanoma. The description is as above. The following applies: 10 µM unless noted.
`CCN(CC)CCCCCCNc1cc(OC)cc2cccnc12`: the growth was -60.4% (active).
Still for that read-out and setting: as for `COc1ccccc1Nc1cc(O)c2c(=O)cc(-c3ccccc3)oc2c1`, the figure is 39.9%; as for `COc1ccc(C(O)c2cc3c(N)c(C(=O)Nc4ccc(Cl)cc4)sc3nc2C)cc1` (stereo unspecified), 29.2%; as for `COc1cc(NCC(O)CN(CC(C)C)CC(C)C)c2nc(C)ccc2c1` (stereo unspecified), 90.1%.
The same measure, in the same setting: as for `CCCCCCCCCCN=C(N)N=C(N)N`, the figure is 47.3%; as for `COc1ccc(C(O)c2cc3c(N)c(C(=O)Nc4cccc(Br)c4C)sc3nc2C)cc1` (stereo unspecified), 32.7%.
Regarding `CCCCCCCCCCCCCCCCCCOc1ccccc1N`, the growth is 38.6%.
On the same count and under the same terms, as for `CC(=O)O[C@H]1CC[C@@]2(C)[C@@H](CC[C@@H]3[C@@H]2CC[C@@]2(C)[C@H]3CC[C@]2(O)C(C)=O)C1`, the figure is 99.2%; as for `CCC1(CC)NC(=O)c2c(c3ccc(Cl)c(Cl)c3n2C)C1C#N` (stereo unspecified), 99.7%.
As to `COc1ccc(C2CC(c3cccc(Nc4ccncc4)c3)=NN2c2cc(Cl)cc(Cl)c2)cc1` (stereo unspecified), the growth is -52.7% (active).
Still for that read-out and setting: as for `CC(=O)Nc1ccc(S(=O)(=O)NC2CCCCC2)cc1`, the figure is 95.8%.
Still for that read-out and setting: with `Clc1ccc(N2N=C(c3cccc(Nc4ccncc4)c3)CC2c2ccccc2)cc1` (stereo unspecified) the figure was 86.8%.
As for `CN1C2CCC1CN(c1cnc(C(=O)Nc3cc(F)cc4cccnc34)cn1)C2`, the growth is 33.2%.
Turning to `C=Cc1cc[n+](CCCCCCCCCCCC)cc1`, the growth was 99.7%.
On the same count and under the same terms, with `CCCCCCCCCCCCCCCC(=O)OC[C@@]1(O)C[C@@]23CC[C@@H]4C(C)(C)[C@H](O)CC[C@@]4(C)[C@@H]2CC[C@H]1C3` the figure was 103%; with `O=C(CN1CCOCC1)Nc1ccc2ncnc(Nc3ccc(OCc4cccc(F)c4)c(Cl)c3)c2c1`, 72.9%.
Still for that read-out and setting: as for `Clc1cc(Cl)cc(N2N=C(c3cccc(Nc4ccncc4)c3)CC2c2ccccc2)c1` (stereo unspecified), the figure is -81.2% (active).
On the same count and under the same terms, as for `C[C@]12CCc3nc(Nc4cccc(O)c4)sc3C1=CC[C@@H]1[C@@H]2CC[C@]2(C)/C(=N\NC(N)=S)CC[C@@H]12`, the figure is -73.8% (active).
Turning to `Cc1c2c(cc[n+]1Cc1ccccc1)c1ccc(OCc3ccccc3)cc1n2Cc1ccccc1`, the growth was -93.2% (active).
As to `O=C(O)CNC(=O)CN1C(=O)c2ccccc2C1=O`, the growth is 95%.
Take `O=C(Nc1nc2ccc(C(=O)N3CCN(c4ccc(Cl)c(Cl)c4)CC3)cc2s1)c1ccc(NCCc2ccccc2)c([N+](=O)[O-])c1`: the growth was 98.3%.
For the molecule `COc1ccccc1-c1c(-c2ccc(Cl)cc2)c2cc3c(cc2[nH]c1=O)OCCO3`, the growth was 73.9%.
For the molecule `O=S(=O)(NCCNc1nccc(-c2c(-c3ccc(F)c(O)c3)nc3occn23)n1)c1ccccc1`, the growth is 33.7%.
On to `Clc1cc(Cl)cc(N2N=C(c3cccc(Nc4ccncc4)c3)CC2c2ccc(Br)cc2)c1` (stereo unspecified), for which the growth was -88.4% (active).
As for `Cn1c(COC(=O)NCCn2ccnc2)nc2c(N3CCOCC3)nc(-c3ccccc3)nc21`, the growth is -88.9% (active).
As to `Cc1c2c(cc[n+]1Cc1ccc(F)cc1)c1ccc(OCc3cccc(F)c3)cc1n2Cc1cccc(F)c1`, the growth was -82.7% (active).
On to `CCCOc1nc(SCCC)nc2c1cnn2-c1ccccc1`, for which the growth was 110%.
On the same count and under the same terms, as for `Cc1ccc(/C=C/C(=O)c2ccc(N)cc2)c(C)c1`, the figure is -91.5% (active).
Turning to `Cc1cc(C)c(C=O)c(C)c1`, the growth is 96.8%.
On the same count and under the same terms, with `COc1ccc(-c2c(-c3ccccc3)noc2N)cc1OC` the figure was 105%.
On the same count and under the same terms, with `O=C1c2cccnc2C(=O)c2nc3cc(N4CCN(C5CC5)CC4)ccc3nc21` the figure was -46.5% (active); with `c1ccc(N2N=C(c3cccc(Nc4ccncc4)c3)CC2c2ccc3c(c2)OCO3)cc1` (stereo unspecified), -22.1% (active); with `COc1cc(NCC(C)(O)CN(CC(C)C)CC(C)C)c2nc(C)ccc2c1` (stereo unspecified), 86.7%.
Take `C[C@@H]1CN(Cc2ccc(/C=C/c3n[nH]c4ccc5nc(-c6cn[nH]c6C(F)(F)F)c6c(c5c34)CCCC6)cc2)C[C@H](C)O1`: the growth is 8.23% (active).
Same read-out and setting: as for `CC1(C)CCCN1CCCN1c2ccccc2Sc2ccc(Cl)cc21`, the figure is 57.9%.
`CC1CCN(C(=O)OCc2nc3nc(Cl)nc(N4CCOCC4)c3[nH]2)CC1`: the growth was -86.4% (active).
As to `CC1(C)CN(c2cnc(C(=O)Nc3cc(F)cc4cccnc34)cn2)CCN1`, the growth is 69.7%.
Still for that read-out and setting: with `Cn1c(COC(=O)NCCN2CCOCC2)nc2c(N3CCOCC3)nc(-c3ccccc3)nc21` the figure was -87.2% (active).

(Values after PubChem BioAssay (NCI).)
